Results on twelve compounds are retold here after PubChem BioAssay (Tox21).

Inconclusive results are not listed. Calls of active or inactive are those of the source. Unless noted, the call rests on the fitted dose curve. Bridge positions count the residues as written; N and C are the ends. Square brackets hold non-standard residues; d marks the D form. Peptide text beside a SMILES is read from it. hArg = N=C(N)NCCCC[C@H](N)C(=O)O; Mpa = O=C(O)CCS

The nature of test [1]: Nuclear factor erythroid 2-related factor 2/antioxidant responsive element (Nrf2/ARE) small molecule agonists: luciferase reporter gene qHTS assay in human keratinocytes (AID 1919969). Further: nearly all actives have a fitted effect of over 35% in size. Further: potency means the concentration at half of the fitted maximal effect.
Test [2] has as its target KiSS-1 receptor (Homo sapiens) (UniProt Q969F8). As to the kind of experiment: Human kisspeptin (KISS1R) small molecule agonists, calcium flux assay in KISS1R-HEK293 cells (AID 1920064; active means well fitted activation curve with a large enough effect in the repeat runs). Summed up: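 Stable human KISS1R HEK293 line; 18 h plating, 37 C/5% CO2; calcium dye 1 h 37 C; compound pin transfer; kinetic fluorescence Ex/Em 480/540, 3 min.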
(Calcium flux is commonly read through the fluorescence of an indicator in the cells.)

Test [3] in a line: G protein-coupled receptor (GPCR) small molecule agonists, calcium flux assay: HEK293 wild type cell line counter screen (AID 1920065). The method, boiled down:
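Kinetic fluorescence at Ex/Em 480/540, recorded every second over 3 min, served as the read-out after compound addition. Each compound was tested at 15 concentrations in triplicate on cells pre-loaded with calcium dye for 1 h.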

Test [4] in a line: p53 small molecule agonists, cell-based qHTS assay with rat liver microsomes (AID 1963578). The method, boiled down:
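p53RE-bla cells were exposed to compounds together with rat liver microsomes (0.5 mg/mL final) and NADPH (0.5 mg/mL final) for 16 h at 37 C, then read by LiveBLAzer beta-lactamase fluorescence after 2 h at room temperature.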
(In general: qHTS replaces the single test concentration by a dilution series.)

Test [5] in a line: p53 small molecule agonists, cell-based qHTS assay with human liver microsomes: qHTS cell viability counter screen (AID 1963579). Further: nearly all actives have a fitted effect of over 45% in size. Further: potency means the concentration at half of the fitted maximal effect. Summed up: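 p53RE-bla cells (4,000/well) were pre-incubated 5 h at 37 C, then given compounds in DMSO plus human liver microsomes (0.5 mg/mL final) and NADPH (0.5 mg/mL final) for 16 h at 37 C. Viability was read by CellTiter-Glo luminescence.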
The target in test [6] is 5-hydroxytryptamine receptor 2A (Homo sapiens) (UniProt P28223). The test is described as follows: 5-hydroxytryptamine receptor 2A (HTR2A) small molecule antagonists, cell-based qHTS assay (AID 1963586). Further: nearly all actives have a fitted effect of over 45% in size. Further: potency means the concentration at half of the fitted maximal effect. Summed up: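 Antagonist-mode intracellular calcium assay: DOI (4 nM) added after 5 min compound pre-incubation at room temperature to dye-loaded HTR2A-CHO cells. Fluorescence followed for 3 min, sampled every second.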

Test [7] concerns the target Muscarinic acetylcholine receptor M1 (Homo sapiens) (UniProt P11229). The test is described as follows: Cholinergic receptor muscarinic 1 (CHRM1) small molecule agonists, cell-based qHTS assay (AID 1963589). Further: nearly all actives have a fitted effect of over 35% in size. Summed up: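 Human M1 in stable CHO line; 18 h plating, 1 h dye load 37 C; cpd added (agonist mode); Ca2+ fluorescence kinetic read, 1 s intervals; 15 conc, 3 runs.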

The target of test [8] is Beta-2 adrenergic receptor (Homo sapiens) (UniProt P07550). The test is described as follows: Adrenergic beta2 receptor (ADRB2) small molecule antagonists, cell-based qHTS assay (AID 1963592). Further: series mostly up to about 92 µM; nearly all actives have a fitted effect of over 50% in size. The method, boiled down: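 Cells (CHO, stable ADRB2 overexpression) incubated 18-20hr at 37C; compounds added from DMSO; agonist mix (1nM isoproterenol, 100uM IBMX, 25uM Ro-20-1724) added; 0.5hr RT; d2-cAMP and anti-cAMP-cryptate added; 1hr RT; 665/615 nm read.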

In test [9] the target is D(2) dopamine receptor (Homo sapiens) (UniProt P14416). As to the kind of experiment: Dopamine D2 receptor (DRD2) small molecule agonists, cell-based qHTS assay (AID 1963594). Further: nearly all actives have a fitted effect of over 35% in size. The method, boiled down: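 HEK293 cells stably expressing DRD2 were cultured 24 h at 37 C, then given Ro20-1724 (0.1 mM final) and compounds for 10 min at room temperature. NKH477 (200nM) was then added for 30 min. cAMP was read by HTRF.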

Test [10] addresses Gonadotropin-releasing hormone receptor (Homo sapiens) (UniProt P30968). As to the kind of experiment: Human gonadotropin-releasing hormone receptor (GnRHR) small molecule agonists, calcium flux assay in GnRHR-HEK293 cells (AID 1920063). Further: nearly all actives have a fitted effect of over 35% in size. The method, boiled down: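 GnRHR-HEK293, 1500 cells/well, 18 h 37 C/5% CO2; Ca dye 1 h 37 C; cpd pinned (DMSO), agonist mode; kinetic FL 480/540, 3 min, 1 s reads; 15 conc, n=3.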

Test [11] in a line: p53 small molecule agonists, cell-based qHTS assay with human liver microsomes (AID 1963577). The method, boiled down:
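p53RE-bla reporter cells were pre-incubated 5 h at 37 C, then treated with compounds plus human liver microsomes (0.5 mg/mL final) and NADPH (0.5 mg/mL final) for 16 h at 37 C. Beta-lactamase activity was read by LiveBLAzer fluorescence after 2 h at room temperature.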

Test [12] can be described thus: p53 small molecule agonists, cell-based qHTS assay: qHTS cell viability counter screen (AID 1963581). Further: nearly all actives have a fitted effect of over 45% in size. The method, boiled down:
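HCT-116 p53RE-bla cells, 4,000/well, plated 5 h before compound pin transfer; 16 h at 37 C; bla substrate 2 h RT; then CellTiter-Glo, 30 min RT, luminescence.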

Test [13] deals with 5-hydroxytryptamine receptor 2A (Homo sapiens) (UniProt P28223). The test is described as follows: 5-hydroxytryptamine receptor 2A (HTR2A) small molecule agonists, cell-based qHTS assay (AID 1963587). Further: nearly all actives have a fitted effect of over 30% in size. Further: potency means the concentration at half of the fitted maximal effect. The method, boiled down: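 HTR2A-CHO cells, plated 18 h at 37 C/5% CO2, dye-loaded 1 h at 37 C; compounds in DMSO added by pin tool (agonist mode). Intracellular calcium flux read as kinetic fluorescence on FDSS over 2 min at 1 s intervals.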

Test [14] in a line: cAMP Responsive Elements (CRE) small molecule agonists, cell-based qHTS assay (AID 1963590). The method, boiled down: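 HEK 293T CRE-bla, 2,000 cells/well, 18 h preincubation 37 C/5% CO2; cpds (DMSO) pinned, 3 h; LiveBLAzer B/G FRET substrate, 2 h RT.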
Test [15] in a line: cAMP Responsive Elements (CRE) small molecule antagonists, cell-based qHTS assay (AID 1963591; active means well fitted inhibition curve with a large enough effect in the signal ratio in the repeat runs, not every such curve was filed as active; the % refers to the signal ratio). Summed up: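 Beta-lactamase reporter read by FRET substrate (LiveBLAzer B/G) after 2 h at room temperature. CRE-bla HEK293T cells had received compound plus 0.25 uM (final) NKH477 for 3 h at 37 °C.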
Test [16] concerns the target D(2) dopamine receptor (Homo sapiens) (UniProt P14416). The test is described as follows: Dopamine D2 receptor (DRD2) small molecule antagonists, cell-based qHTS assay (AID 1963595; active means well fitted inhibition curve with a large enough effect in the signal ratio in the repeat runs, with a control signal flat; the % refers to the signal ratio). The method, boiled down:
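Antagonist mode in DRD2-HEK293 cells: after compound addition with 0.1 mM Ro20-1724, cells received quinpirole (12 nM) and NKH477 (200 nM) for 30 min at room temperature; HTRF cAMP read after 1 h detection.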

Test [17] concerns the target Beta-2 adrenergic receptor (Homo sapiens) (UniProt P07550). The test is described as follows: Adrenergic beta2 receptor (ADRB2) small molecule agonists, cell-based qHTS assay (AID 1963593).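 Further: CHO cells stably overexpressing human ADRB2.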 Summed up:
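CHO cells stably over-expressing ADRB2 were plated overnight at 37C, then dosed with compounds plus a stimulation mix containing 100uM IBMX and 25uM Ro-20-1724 for 0.5hr at room temperature. cAMP was measured by HTRF competition, 1hr.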

A short description of test [18]: p53 small molecule agonists, cell-based qHTS assay with rat liver microsomes: qHTS cell viability counter screen (AID 1963580). Further: nearly all actives have a fitted effect of over 45% in size. Summed up: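 In HCT-116 cells carrying a p53 response element-bla reporter, compounds were metabolically activated in situ by rat liver microsomes with NADPH over 16 h. Cell ATP content then served as the cytotoxicity measure.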
Test [19] concerns the target Muscarinic acetylcholine receptor M1 (Homo sapiens) (UniProt P11229). As to the kind of experiment: Cholinergic receptor muscarinic 1 (CHRM1) small molecule antagonists, cell-based qHTS assay (AID 1963588). Further: nearly all actives have a fitted effect of over 40% in size. Summed up: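 CHRM1-CHO calcium-flux assay, antagonist mode. Cells were seeded 18 h, dye-loaded 1 h at 37 C and given compound for 5 min at RT, then acetylcholine was added at 50nM. FDSS fluorescence was read 3 min; 15 concentrations, three runs.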

Test [20] can be described thus: p53 small molecule agonists, cell-based qHTS assay (AID 1963582; active means well fitted activation curve with a large enough effect in the signal ratio in the repeat runs, not every such curve was filed as active; the % refers to the signal ratio). The method, boiled down: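 Reporter line: p53RE-bla. Pre-incubation 5 h, 37 C, 5% CO2; compound (DMSO, pin tool) 16 h, 37 C; B/G FRET substrate 2 h RT; fluorescence intensity read.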

Chain of D(2) dopamine receptor (Homo sapiens) (P14416 whole entry, looked up): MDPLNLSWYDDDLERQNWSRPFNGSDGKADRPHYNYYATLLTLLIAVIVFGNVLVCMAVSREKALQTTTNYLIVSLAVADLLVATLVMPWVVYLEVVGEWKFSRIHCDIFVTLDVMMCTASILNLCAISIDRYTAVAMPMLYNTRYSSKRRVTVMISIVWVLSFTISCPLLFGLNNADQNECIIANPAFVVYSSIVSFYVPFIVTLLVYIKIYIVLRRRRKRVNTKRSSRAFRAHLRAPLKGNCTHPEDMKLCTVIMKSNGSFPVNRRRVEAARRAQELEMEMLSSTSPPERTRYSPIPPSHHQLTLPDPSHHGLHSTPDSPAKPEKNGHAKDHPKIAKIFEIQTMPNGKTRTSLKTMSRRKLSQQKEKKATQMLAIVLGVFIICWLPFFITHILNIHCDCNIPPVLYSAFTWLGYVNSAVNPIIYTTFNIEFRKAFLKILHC
Chain of 5-hydroxytryptamine receptor 2A (Homo sapiens) (P28223 whole entry, looked up): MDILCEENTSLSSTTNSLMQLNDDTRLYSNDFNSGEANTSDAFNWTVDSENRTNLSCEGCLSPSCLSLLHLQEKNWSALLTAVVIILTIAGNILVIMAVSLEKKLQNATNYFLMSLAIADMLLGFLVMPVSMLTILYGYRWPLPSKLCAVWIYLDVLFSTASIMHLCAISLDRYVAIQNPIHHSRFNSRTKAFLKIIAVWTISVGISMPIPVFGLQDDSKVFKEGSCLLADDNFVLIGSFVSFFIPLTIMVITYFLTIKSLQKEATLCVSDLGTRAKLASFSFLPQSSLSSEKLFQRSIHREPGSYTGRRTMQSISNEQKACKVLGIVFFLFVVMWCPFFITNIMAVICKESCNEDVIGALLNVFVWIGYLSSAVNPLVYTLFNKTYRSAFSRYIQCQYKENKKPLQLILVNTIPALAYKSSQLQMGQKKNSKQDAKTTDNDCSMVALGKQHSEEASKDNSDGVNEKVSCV
Chain of Beta-2 adrenergic receptor (Homo sapiens) (P07550 whole entry, looked up): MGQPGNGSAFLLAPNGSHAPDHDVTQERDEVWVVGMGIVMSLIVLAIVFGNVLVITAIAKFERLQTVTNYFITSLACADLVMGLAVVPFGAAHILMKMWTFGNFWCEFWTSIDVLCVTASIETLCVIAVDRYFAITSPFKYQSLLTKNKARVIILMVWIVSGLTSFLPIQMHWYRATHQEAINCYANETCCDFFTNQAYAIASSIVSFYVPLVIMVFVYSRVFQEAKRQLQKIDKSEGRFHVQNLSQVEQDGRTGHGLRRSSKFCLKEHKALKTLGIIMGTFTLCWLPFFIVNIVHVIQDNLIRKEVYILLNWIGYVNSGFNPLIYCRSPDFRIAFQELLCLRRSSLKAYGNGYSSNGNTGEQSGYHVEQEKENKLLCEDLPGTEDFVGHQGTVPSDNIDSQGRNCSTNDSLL
Chain of KiSS-1 receptor (Homo sapiens) (Q969F8 whole entry, looked up): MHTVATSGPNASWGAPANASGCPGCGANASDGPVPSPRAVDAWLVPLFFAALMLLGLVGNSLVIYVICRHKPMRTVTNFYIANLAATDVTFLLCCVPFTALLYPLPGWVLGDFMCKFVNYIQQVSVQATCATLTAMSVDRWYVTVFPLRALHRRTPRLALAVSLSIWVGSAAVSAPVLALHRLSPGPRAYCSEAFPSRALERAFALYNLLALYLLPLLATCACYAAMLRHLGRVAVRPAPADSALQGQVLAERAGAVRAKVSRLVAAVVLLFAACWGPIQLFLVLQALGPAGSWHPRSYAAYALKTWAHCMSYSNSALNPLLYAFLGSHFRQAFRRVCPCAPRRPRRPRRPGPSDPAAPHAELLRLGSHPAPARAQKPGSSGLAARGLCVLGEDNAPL
Chain of Muscarinic acetylcholine receptor M1 (Homo sapiens) (P11229 whole entry, looked up): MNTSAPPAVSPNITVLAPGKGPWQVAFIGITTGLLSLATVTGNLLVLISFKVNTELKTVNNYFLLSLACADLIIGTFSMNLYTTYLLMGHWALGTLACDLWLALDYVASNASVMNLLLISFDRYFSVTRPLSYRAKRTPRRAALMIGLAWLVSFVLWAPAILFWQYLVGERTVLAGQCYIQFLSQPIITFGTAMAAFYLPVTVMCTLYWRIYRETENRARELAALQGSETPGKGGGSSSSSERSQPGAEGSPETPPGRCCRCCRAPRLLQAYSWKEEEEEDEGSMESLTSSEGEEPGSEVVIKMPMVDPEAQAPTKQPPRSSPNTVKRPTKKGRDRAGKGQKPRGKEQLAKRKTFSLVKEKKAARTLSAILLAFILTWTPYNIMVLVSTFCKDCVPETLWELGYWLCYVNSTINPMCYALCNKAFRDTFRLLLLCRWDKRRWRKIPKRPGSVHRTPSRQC
Chain of Gonadotropin-releasing hormone receptor (Homo sapiens) (P30968 whole entry, looked up): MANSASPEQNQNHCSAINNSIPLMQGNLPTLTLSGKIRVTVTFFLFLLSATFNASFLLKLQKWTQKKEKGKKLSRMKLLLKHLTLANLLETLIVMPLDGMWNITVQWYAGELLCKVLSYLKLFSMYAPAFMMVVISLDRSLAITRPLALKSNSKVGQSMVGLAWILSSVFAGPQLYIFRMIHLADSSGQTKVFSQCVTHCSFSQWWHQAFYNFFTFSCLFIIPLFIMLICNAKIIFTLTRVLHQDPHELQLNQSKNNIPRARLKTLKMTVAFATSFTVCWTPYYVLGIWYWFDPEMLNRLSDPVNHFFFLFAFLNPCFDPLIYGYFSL

`O=S(=O)(c1ccc(Cl)cc1)c1ccc(Cl)cc1`: the Potency entry in test [1], in test [2], in [3], in test [4], in [5] and in [7] was “inactive” each time. Further, the Potency entry in test [8] and in test [9] was “inactive” each time. For the same compound, in test [6], the Potency was 10.7 µM (active).

`Cc1ncc(C[n+]2csc(CCO)c2C)c(N)n1`: the Potency entry in test [10], in [2], in test [3], in [11], in test [4] and in [5] was “inactive” in each case. For the same compound, the Potency entry in test [12], in [6], in test [13], in test [7], in test [14] and in [15] was “inactive” in each case. Further, the Potency entry in test [8], in [9] and in test [16] was “inactive” throughout.

Consider `C[C@@H]1O[C@@H](O[C@@H]2C=C3CC[C@@H]4[C@H](CC[C@]5(C)[C@@H](c6ccc(=O)oc6)CC[C@]45O)[C@@]3(C)CC2)[C@H](O)[C@H](O)[C@H]1O`, for which the Potency in test [1] is 0.0106 µM (active). Moreover, the Potency entry in test [2], in test [3], in [11], in test [4], in test [5] and in test [8] was “inactive” throughout. The Potency entry in test [17], in [9] and in test [16] was “inactive” in each case.

As for `CCOc1cc(C(C)(C)C)ccc1C1COC(c2c(F)cccc2F)=N1` (centres undefined), the Potency entry in test [1], in test [10], in test [3], in test [5], in test [12] and in test [6] was “inactive” throughout. For the same compound, the Potency entry in test [13], in test [7], in test [8] and in test [16] was “inactive” each time.

Take `O=C(O)C1(c2ccc3c(c2)OC[C@H](Cc2ccc(-c4ccccc4)cc2)[C@H]3O)CCCC1`: the Potency result in test [3], in [18], in test [9] and in test [16] was “inactive” each time. In addition, the Potency is 40.8 µM (active) in [5], 5.3 µM (active) in test [6] and 54.9 µM (active) in [13].

On to `NC(=O)[C@@H]1CSSCCC(=O)N[C@@H](CCCCN=C(N)N)C(=O)NCC(=O)N[C@@H](CC(=O)O)C(=O)N[C@@H](Cc2c[nH]c3ccccc23)C(=O)N2CCC[C@H]2C(=O)N1` ([Mpa][hArg]GDWPC-NH2; disulfide 1-7), for which the Potency result in [6], in [13], in [19] and in test [7] was “inactive” throughout.

As to `CC(C)N(C(=O)SC/C(Cl)=C/Cl)C(C)C`, the Potency result in test [2], in test [3], in test [11], in [4], in test [5] and in test [18] was “inactive” in each case. In addition, the Potency entry in test [12], in test [20], in test [6], in test [13], in test [7] and in test [14] was “inactive” throughout. Besides, the Potency entry in [15], in test [8], in [17], in test [9] and in test [16] was “inactive” each time.

In the case of `CSCC[C@H](NC(=O)[C@H](Cc1c[nH]c2ccccc12)NC(=O)CCNC(=O)OC(C)(C)C)C(=O)N[C@@H](CC(=O)O)C(=O)N[C@@H](Cc1ccccc1)C(N)=O`, the Potency entry in test [6], in [13], in [19] and in test [7] was “inactive” throughout.

`CCCCC(CC)COC(=O)c1ccccc1C(=O)OCC(CC)CCCC` (centres undefined): the Potency entry in test [10], in test [3], in test [11], in [4], in [5] and in [18] was “inactive” each time. Also, the Potency entry in test [8] and in test [16] was “inactive” throughout.

Consider `CN(C)CCCCCCN(C)C`, for which the Potency entry in test [11], in test [4], in test [18], in [12] and in test [20] was “inactive” each time.

On to `Cc1ccc(O)cc1C`, for which the Potency result in [6], in test [19], in [7], in test [8], in test [9] and in test [16] was “inactive” each time.

On to `CC(C)C[C@H](NC(=O)CNC(=O)[C@H](Cc1ccc(O)cc1)NC(=O)[C@H](CO)NC(=O)[C@H](Cc1c[nH]c2ccccc12)NC(=O)[C@H](Cc1cnc[nH]1)NC(=O)[C@@H]1CCC(=O)N1)C(=O)N[C@@H](CCCN=C(N)N)C(=O)N1CCC[C@H]1C(=O)NCC(N)=O` (stereo in doubt), for which the Potency result in test [6], in test [13], in test [19] and in test [7] was “inactive” in each case.
